This is an account of results in PubChem BioAssay (NCI).

The panel holds about 79,000 compounds, 15% with a hit somewhere; the sample as a whole holds those more often. Values without a mark were called inactive. Activity calls are given as the source filed them. Cut-off read from the data, not from the text of the source: active = growth inhibition above about 70%; inactive = the rest.

The assay in a line: NCI Yeast Anticancer Drug Screen. Data for the wt2 strain (AID 169).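 Note: 0% = growth of vehicle-treated yeast cultures.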 The note with it: S. cerevisiae wt2 strain growth inhibition; at 33.0 µM; stronger effect = higher value. Summed up: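 Treated yeast vs. vehicle-treated yeast: growth inhibition determined.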
With `COc1ccc2nc(N/N=C/c3sccc3C)cc(C)c2c1`, the growth inhibition is 98% (active).
Consider `O=C(O)/C=C\C(=O)NNc1ccc(Br)cc1`, for which the growth inhibition was 99% (active).
With `S=c1[nH]nc(Cc2ccccc2)c(=S)[nH]1` the figure was 94% (active); with `COc1ccc2nc3cccc([N+](=O)[O-])c3c(NCCCO)c2c1`, 96% (active).
In the case of `Cc1ccc(N(C=O)c2c([N+](=O)[O-])cc([N+](=O)[O-])c3c2=[N+]([O-])CN=3)cc1` it was 90% (active); in that of `COc1ccc(C(=O)OCCc2ccccc2)cc1`, -12%.
In the case of `COc1ccc(C(=O)NCCN(C)C)c2nc3ccccc3cc12` it was -8%.
Regarding `NCC(O)CSCc1ccc(Cl)cc1` (stereo not drawn), the growth inhibition is 1%.
For `CN(C)/N=N/c1nc[nH]c1C(N)=O`, the growth inhibition is -2%.
In the case of `O=c1[nH]c(=O)n(CCCO)cc1F` it was -22%; in that of `COc1ccc(/C(=N/O)c2ccccc2C2=Nc3ccccc3C(NCc3ccccc3)O2)cc1C` (stereo not drawn), 14%.
Take `CCCC(=O)OC(OC(=O)CCC)c1ccc([N+](=O)[O-])o1`: the growth inhibition was 1%.
Regarding `O=C(/C(=C/c1ccccc1)CBr)c1ccccc1`, the growth inhibition was 95% (active).
In the case of `O=C(Cc1ccccc1F)NC1=C(Cl)C(=O)c2ccccc2C1=O` it was -1%.
With `Cc1cccc(N2CCN(C(=O)/C(=C/c3ccccc3)NC(=O)c3ccccc3)CC2)c1` the figure was 38%; with `c1cc(Nc2ccc3c(c2)OCO3)c2cc(C3CCCCC3)ccc2n1`, 0%.
In the case of `COc1cc(NCCCCCNC(C)C)c2ncccc2c1Cl` it was 7%; in that of `COc1ccc2cc(CN3CCC(C4CCN(Cc5ccc6cc(OC)ccc6c5)CC4)CC3)ccc2c1`, -3%.
